Compound activity: PubChem BioAssay, several laboratories
A selection: hits, their analogues and other compounds. The true share with any hit is near 3.7%.
TIM10 inh – growth inhibitors of isogenic TIM10 control yeast, primary screen, counter-screen for tim10-1 yeast inhibitor project, luminescence, uHTS. S. cerevisiae TIM10 strain growth, BacTiter-Glo luminescence, 24 h. inhibition, % at 10 µM. 330,000 tested, 1.4% active. AID 463195, 2010;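 active = inhibition of 40% or more at the single tested concentration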;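 note: wild-type TIM10 isogenic control strain grown at permissive 25 °C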
tim23-1 inh – growth inhibitors of tim23-1 mutant yeast, primary screen, luminescence, uHTS. 330,000 tested, 1.3% active. inhibition, % at 20 µM. AID 463212, 2010. S. cerevisiae tim23-1 growth, BacTiter-Glo luminescence, 24 h;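 active = growth inhibition of the mutant yeast at or above 50%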;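 note: temperature-sensitive mutant grown at 25 °C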
tim10-1 inh – growth inhibitors of tim10-1 mutant yeast, primary screen, luminescence, uHTS; inhibition, % at 20 µM; S. cerevisiae tim10-1 ts strain growth, BacTiter-Glo, 24 h; AID 463190, 2010; 330,000 tested, 2.2% active;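 active = inhibition of at least 40%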;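 note: mutant grown at 25 °C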
PfHsp90 yeast 2 – growth inhibition of PfHsp90-expressing yeast, primary screen, antimalarial PfHsp90 inhibitor project, S. cerevisiae, BacTiter-Glo luminescence, single point, set 2; inhibition, % at 9.4 µM; BacTiter-Glo ATP, 48 h; yeast lacking PDR1 and PDR3 efflux regulators; 310,000 tested, 0.32% active; AID 504621, 2011;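 active = every replicate shows inhibition above about 80%, whatever the replicate mean, limit read from the data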
NALP3 yeast inh – NALP3 inflammasome inhibitors in reconstituted yeast, primary screen, luminescence, uHTS | Yeast reconstituted NLRP3/ASC/caspase-1, beta-gal luminescence, 24 h | inhibition, % at 10 µM | 330,000 tested, 0.39% active | AID 2825, 2010;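 active = inhibition of 50% or more; inactive = inhibition below 50%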
TIM10 conf – growth inhibitors of wild-type TIM10 yeast, confirmation, counter-screen for tim10-1 synthetic lethality project, single concentration, luminescence, S. cerevisiae; inhibition, % at 10 µM; AID 463215, 2010; 4,600 tested, 63% active; shares compounds with TIM10 inh; S. cerevisiae tim10 strain growth, BacTiter-Glo luminescence, 24 h;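 active = inhibition of yeast growth at or above a set limit in either of two replicates at 10 µM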; note: this counterscreen used the strain with wild-type TIM10
Each line names hits and unclear results; the compound was inactive in the other large screens (follow-up assays come after a bar, where shown).

Nc1ccc(C23CC4CC(CC(C4)C2)C3)cc1	TIM10 inh 42.4 | TIM10 conf inactive
Cc1c(NC(=O)CSCc2c(F)cccc2Cl)c(=O)n(-c2ccccc2)n1C	none (no result: PfHsp90 yeast 2)
O=C(NCCc1ccccc1)c1ccc(S(=O)(=O)N2CCCC2)cc1	TIM10 inh 61.9 | TIM10 conf inactive
Cn1c(CNc2ccc(Cl)cc2)nc2ccccc21	none
O=C(CCc1nc2ccccc2s1)Nc1ccccc1	TIM10 inh 47 | TIM10 conf inactive
COc1ccc(NC(=O)COc2ccc3c(c2)OCO3)cc1	none
Cn1c(=O)c2c(nc(CN3CCN(Cc4ccccc4)CC3)n2Cc2cccc(Cl)c2)n(C)c1=O	none
Brc1ccc(-c2ccc(CNCc3ccccn3)o2)cc1	TIM10 inh 69 | TIM10 conf inactive
O=C(COc1ccc2c(c1)OCO2)NC12CC3CC(CC(C3)C1)C2	TIM10 inh 47 | TIM10 conf 33
COc1ccc([N+](=O)[O-])cc1NC(=S)Nc1ccccc1	none
COc1cccc2cc(-c3nc4ccccc4o3)c(=O)oc12	TIM10 inh 60 | TIM10 conf 67
Cn1c(=O)c2c(nc(N/N=C/c3cccs3)n2Cc2ccccc2)n(C)c1=O	none
COc1ccc(-c2nn3c(-c4ccco4)nnc3s2)cc1OC	TIM10 inh 45.3 | TIM10 conf inactive
Cc1ccccc1C1=N/C(=C/c2cccs2)C(=O)O1	TIM10 inh 51.1 (no result: PfHsp90 yeast 2) | TIM10 conf inactive
CC1(C)CC2CC(C)(CN2S(=O)(=O)c2cccc(C(=O)OCC(N)=O)c2)C1 (stereo not drawn)	none
O=[N+]([O-])c1cc([N+](=O)[O-])c2c(=Nc3ccccc3)n(-c3ccccc3)n(O)c2c1	TIM10 inh 50 | TIM10 conf 66
COc1ccc2occ(C(=O)c3cccs3)c2c1	TIM10 inh 42 | TIM10 conf 39
C#CCSc1nnnn1-c1cccc(Cl)c1	TIM10 inh 49 | TIM10 conf inactive
COc1cccc(CN2CCN(c3nc4nonc4nc3NC3CC3)CC2)c1	none
CCCCCCCCN1[C@@H](CC(=O)O)c2cc(C(F)(F)F)ccc2S1(=O)=O	none
N#CC(c1nc2ccccc2nc1N1CCCC1)S(=O)(=O)c1ccccc1 (stereo not drawn)	TIM10 inh 41 | TIM10 conf inactive
CN(Cc1ccccc1)C(=O)COC(=O)c1ccc(Cl)cc1N	none (no result: PfHsp90 yeast 2)
COc1ccc(-c2cn3cc(C(F)(F)F)cc(Cl)c3n2)cc1	TIM10 inh 52 | TIM10 conf 37
CCSc1ncccc1-c1nc2ccccc2[nH]1	TIM10 inh 43.0 | TIM10 conf inactive
COc1ccc(-c2nnc3sc(-c4ccco4)nn23)cc1OC	none
COCCn1c(C23CC4CC(CC(C4)C2)C3)n[nH]c1=S	none
CCOC(=O)c1c(C)[nH]c(C(=O)N/N=C/c2ccc(Br)cc2)c1C	TIM10 inh 50 | TIM10 conf 46
Cc1ccc(CNC(=O)CN2C(=O)NC3(CC(C)CC(C)(C)C3)C2=O)cc1 (stereo not drawn)	none
Cc1ccc(CN2CCN(/N=C\C(Br)=C\c3ccccc3)CC2)cc1	TIM10 inh 43.5 | TIM10 conf inactive
COc1cccc(CNC(=O)c2ccc(NS(=O)(=O)c3ccc4[nH]c(=O)[nH]c4c3)cc2)c1	none
CC(=O)c1ccc(NC(=O)c2noc(C(C)C)c2[N+](=O)[O-])cc1	none
CN(c1ccccc1)S(=O)(=O)c1ccc(C(=O)NCCc2ccc(F)cc2)cc1	none
Cc1cc(Oc2nnnn2-c2ccccc2)ccc1Cl	TIM10 inh 40.3 (no result: PfHsp90 yeast 2) | TIM10 conf 29.8
CC1CN(CC(O)COC(c2ccc(Cl)cc2)c2ccc(Cl)cc2)CC(C)O1 (stereo not drawn)	TIM10 inh 46 | TIM10 conf 40
Fc1ccc(Nc2nc(N/N=C/c3ccco3)nc(N3CCCCC3)n2)cc1	TIM10 inh 40 | TIM10 conf inactive
O=C(O)/C=C/c1cccc(OCc2ccccc2)c1	none
Cc1ccc(O)c(-c2cc(-c3ccccc3F)[nH]n2)c1	TIM10 inh 48.1 | TIM10 conf 43.0
Oc1ccc(-c2cccc(-c3ccc(O)cc3)n2)cc1	TIM10 inh 44 (no result: PfHsp90 yeast 2) | TIM10 conf 32
CC1Cc2ccccc2N1C(=O)C1CCCN(S(=O)(=O)c2cccc3nsnc23)C1 (stereo not drawn)	TIM10 inh 44 | TIM10 conf inactive
OC(CNCc1ccco1)Cn1c2ccc(Br)cc2c2cc(Br)ccc21 (stereo not drawn)	TIM10 inh 46 | TIM10 conf 65
Cc1cc(/C=C(\C#N)C(=O)NC2CCCCCC2)c(C)[nH]1	none (no result: TIM10 inh, tim23-1 inh, tim10-1 inh, NALP3 yeast inh)
Cc1ccccc1Sc1ccc(N)cn1	none (no result: PfHsp90 yeast 2)
COc1ccc(/C=N/NC(=O)c2ccc3c(c2)OCO3)c(C(=O)O)c1OC	none
Cc1ccc(S(=O)(=O)N2CCCOC2CNC(=O)C(=O)NC2CCCC2)cc1 (stereo not drawn)	none
O=C(Nc1ccc2oc(-c3ccncc3)nc2c1)c1ccccc1	TIM10 inh 45 | TIM10 conf inactive
OCC[C@H]1C[C@H](O)[C@@H](O)[C@@]2(Cc3ccccc3O2)O1	none
COCCNc1nc(-c2ccc(OC)cc2)c(-c2ccc(OC)cc2)s1	none
O/N=C/c1cccc[n+]1CCCCCC[n+]1ccccc1/C=N/O	none
O=[N+]([O-])c1ccc(N2N=C(c3ccccc3)CC2c2ccccc2O)cc1 (stereo not drawn)	TIM10 inh 41.6, PfHsp90 yeast 2 108.2 | TIM10 conf 59.6
COc1ccccc1OCc1nn[nH]n1	none
CCOC(=O)C1CCCN(C(=O)c2ccc3[nH]c4c(c3c2)CC(C)CC4)C1 (stereo not drawn)	TIM10 inh 73 | TIM10 conf inactive
O=C(O)c1nnn(-c2cc(C(F)(F)F)cc(C(F)(F)F)c2)c1-c1ccccc1	TIM10 inh 41.4 | TIM10 conf inactive
CCCCc1nc(SCc2ccc([N+](=O)[O-])cc2)n[nH]1	none
Cc1nc(Nc2nc(CSc3nc4ccccc4[nH]3)cc(=O)[nH]2)nc2ccccc12	none
Cc1nc2sc3c(c2c(=O)o1)CCCC3	none
S=C(NCCc1ccccc1)N/N=C/c1c(Cl)cccc1Cl	none
COC(/C=C/Nc1ccc(Br)cc1)=C(C#N)C#N	none
COc1cc(C(=S)N2CCN(c3cccc(Cl)c3)CC2)ccc1O	TIM10 inh 41 | TIM10 conf 46
CCn1c(-c2cc(-c3ccccc3)sc2N)n[nH]c1=S	TIM10 inh 45.2 | TIM10 conf 43.0
CC(=O)Nc1ccc(NC(=O)C(C)OC(=O)/C=C/c2cnc3ccccc3n2)cc1 (stereo not drawn)	none
